High-throughput results from PubChem BioAssay.
Rows were chosen to be rich in hits. Some 3.2% of all compounds tested hit in one or more screens of this group.
p53null 39C kill: qHTS Screen for Compounds that Selectively Target Cancer Cells with p53 Mutations: Cytotoxicity of p53 Null Cells at the Nonpermissive Temperature; AID 904, 2007; H1299 p53-null (neo) cells, 39C, ATPlite viability, 24 h; Potency, µM (doses to about 46.1 µM), for inactives: top-dose activity, negative = cell killing, actives largely listed as cytotoxic; hit rate 0.97% among 55,000;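 note: 0% = DMSO only and -100% = full killing by 100 µM tamoxifen; nearly all actives have a fitted effect of over 50% in size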
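Following overnight plating at 37C (600 cells/well), H1299-neo or H1299-p53A138V cells are dosed up to 46 uM. Incubation lasts 24 hr at 39C before ATP detection.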
PMP22 txn: Cell-based coincidence reporter assay to measure PMP22 gene transcription in S16 Pmp22-F2sN cells - Primary screen; S16 Pmp22-F2sN Schwann cells, FLuc/NLuc coincidence luminescence, 24 h; Potency, µM (series often up to 57.5 µM), for the others: at the top dose activity change, negative = inhibition, actives largely listed as inhibitors; hit rate 2% among 43,000; active = clear falling dose curves in both reporters; inconclusive = both reporters move, but less clearly or upward; inactive = either reporter flat; the % is the NLuc reporter signal
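S16 Schwann cells carrying FLuc/NLuc coincidence reporter in the Pmp22 3' UTR treated with compound 24 h at 37C; FLuc then NLuc luminescence read sequentially by dual-luciferase reagents.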
S16 F2sN tox: Cell viability qHTS assay in S16 Pmp22-F2sN cells; S16 Pmp22-F2sN Schwann cells (luciferase reporters placed in the Pmp22 gene) viability, CellTiter-Glo, 24 h; hit rate 0.48% among 43,000; Potency, µM (doses to about 57.5 µM), without a hit: at the top dose activity change, negative = cytotoxicity, usual class: cytotoxic; note: nearly all actives have a fitted effect of over 65% in size
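S16 Schwann cells carrying the Pmp22-F2sN reporter, seeded in 1536-well format, were exposed to library compounds for 24 h at 37C. Viability was read as CellTiter-Glo luminescence after 15 min at room temperature.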
p53null 32C tox: qHTS Screen for Compounds that Selectively Target Cancer Cells with p53 Mutations: Cytotoxicity of p53 Null Cells at the Permissive Temperature | H1299-neo p53 null cells, ATP luminescence, 24 h, 32C | Potency, µM (doses to about 46.1 µM), for inactives: top-dose activity change, negative = cytotoxicity, hits mostly cytotoxic | hit rate 0.62% among 55,000 | AID 903, 2007;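 note: 0% = DMSO only and -100% = full killing by 100 µM tamoxifen; nearly all actives have a fitted effect of over 55% in size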
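H1299-neo (p53 null) cells, 600/well, treated 24 h at 32C with compound up to 46 uM; ATPlite luminescence viability, normalized to DMSO and 100 uM tamoxifen; AC50 by Hill fit.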
pS6 MEF inh: Acumen qHTS Assay for Inhibitors of the mTORC1 Signaling Pathway in MEF (Tsc2-/-, p53-/-) Cells: Sytravon; Tsc2-/- p53-/- MEF, phospho-rpS6 immunofluorescence/PI, 24 h; Potency, µM (highest dose often 38.3 µM), for inactives: top-dose activity change, negative = inhibition, actives largely listed as inhibitors; hit rate 0.78% among 44,000; AID 493208, 2011;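 note: plate controls were DMSO for no effect and rapamycin for full effect; nearly all actives have a fitted effect of over 50% in size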
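Immunofluorescence of rpS6 phosphorylation in Tsc2-/-, p53-/- MEFs after 24 h compound exposure, normalized to propidium iodide signal. Activity is expressed as % positive cells, thresholded with 7.5 nM rapamycin.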
* marks the source's active call; other numbers are inactive results; ? = inconclusive; . = no result shown; [ ] = remark or other dose. Unless noted, calls come from the whole dose curve; as a rule, active = well fitted curve in the direction sought with a large enough effect; inconclusive = small, poorly fitted or top-dose-only effect, or another doubt; inactive = no such curve, though single readings can be large; an effect the other way counts as inactive or inconclusive. Unless noted, % is set by controls: 0 for no effect and ±100 for the full control effect; potency is the fitted concentration of half-maximal effect.

SMILES	p53null 39C kill	PMP22 txn	S16 F2sN tox	p53null 32C tox	pS6 MEF inh
Cc1ccc(-n2c(C)cc(/C=C(\C#N)C(=O)Nc3ccc(C)c(C)c3)c2C)cc1	-11.2%	-10.3%	-1.2%	5.2%[9.22 µM]	1.2%
Cc1cccc(OCCCSc2nc(-c3ccc(C(C)(C)C)cc3)nc3cc(=O)[nH]n23)c1C	12.6µM*	-38.4%	1.1%	43.4%	-1.8%
CCc1ccccc1Nc1nn2c(=O)c3ccc(C(=O)NCc4ccccc4OC)cc3nc2s1	-13.5%	-20.4%	-4.5%	7.3%	-0.8%
CCOc1ccc(-c2nn(CC(=O)NC3CCCC3)c3c2cnc2ccc(C)cc23)cc1	4.1%	?	6.2%	2.1%	-10.1%
CN(C)c1ccc(C2C=C(c3ccccc3)Nc3nnnn32)cc1 (stereo not given)	7.94µM*	?	-1.9%	?	?
Cc1ccc(C(=O)NC2(C(F)(F)F)N=C(c3ccccc3)N(Cc3ccccc3)C2=O)cc1 (stereo not given)	-7.8%	4.5%	-15.3%	17.4%	5.4%
CCN(CC)CCCNC(=O)c1nn(-c2ccc(C)cc2)c(=O)c2c1c1ccccc1n2C	19.6%	?	?	3.6%	?
Cc1ccc(CSc2ncc(Cl)c(C(=O)Nc3nc4ccc(C)cc4s3)n2)cc1	-3.6%	2.7%	-1.7%	-5.9%	3.9%
CCc1ccc(C(=O)c2cn(CC(=O)Nc3cc(C)ccc3C)c3nc(C)ccc3c2=O)cc1	-17.9%	?	7.8%	6.8%	-0.9%
COc1ccc(CNC(=O)c2nc(S(=O)(=O)Cc3ccccc3)ncc2Cl)cc1	12.6µM*	5.32µM*	5.62µM*	-4.2%	20.7µM*
COc1cccc(-n2c(SCC(=O)Nc3cccc(Cl)c3)nc3c(oc4ccccc43)c2=O)c1	11.9%	-12.4%	-10.7%	-4.3%	1.0%
Cn1c(=O)oc2cc(S(=O)(=O)N3CCC(C(=O)N4CCN(c5ccc(Cl)cc5)CC4)CC3)ccc21	9.5%	13.4µM*	?	3.2%	-3.5%
O=C(Nc1ccc(NC(=O)c2ccco2)nc1)c1cccnc1	?	.	.	12.6µM*	.
COc1ccc(NC(=O)CSc2n[nH]c(-c3ccccc3)n2)cc1Cl	-6.4%	14.4%	6.5%	7.1%	4.9%
CC(C)CCNC(=O)c1ccc2c(c1)nc1n2CCCCC1	6.31µM*	-14.7%	0.8%	7.94µM*	0.0%
CCCCN(C)C(=O)CSc1c2c(nc3ccc(Cl)cc13)CCCC2	78.3%	?	-3.2%	1.1%	18.5µM*
O=C(CSc1nnc2[nH]c(=O)cc(-c3ccccc3)n12)Nc1cc(C(F)(F)F)ccc1Cl	0.794µM*	?	-6.2%	1.26µM*	-6.7%
COc1ccccc1C(=O)Nc1ccc(OCc2cc(=O)n3ccsc3n2)cc1	-18.1%	-21.1%	19.1%	?	-5.6%
COC(=O)c1c(NC(=O)c2ccc(S(=O)(=O)N3CCCCC3)cc2)sc2c1CCN(C)C2	-1.1%	?	?	-18.4%	4.14µM*
COc1cccc(NC(=O)Cn2c(=O)n(-c3ccc(Cl)cc3)c(=O)c3oc4ccccc4c32)c1	-8.7%	?	9.2%	2.4%	-4.8%
CC(C(=O)NCc1cccc(Br)c1)n1ncn2cccc2c1=O (stereo not given)	12.6µM*	3.9%	0.1%	?	0.585µM*
O=C1CC(=O)Nc2cc(S(=O)(=O)Nc3cccc(Br)c3)ccc2N1	28.9%	-2.5%	-1.8%	-6.3%	1.2%
O=C(Nc1ccc(Cl)cc1)N1CCC(c2ccccc2)C1 (stereo not given)	?	-17.2%	-16.3%	3.98µM*	-5.5%
O=C(N/N=C\c1cc(Cl)ccc1O)c1ccc(S(=O)(=O)N2CCCCC2)cc1	.	.	.	7.08µM*	.
COc1cc2nc(SCC(=O)Nc3ccc(F)cc3)n3nc(CCn4c(C)nc5ccccc54)nc3c2cc1OC	20µM*	-18.2%	17.3%	12.0%	-15.8%
SMILES	p53null 39C kill	PMP22 txn	S16 F2sN tox	p53null 32C tox	pS6 MEF inh
COCCCNC(=O)c1ccc2c(c1)nc1n2CCCCC1	12.6µM*	-9.6%	6.3%	?	6.8%
Cn1nnnc1SCCCNCc1cccc(OCc2ccc(F)cc2)c1	-2.4%	?	?	-9.2%	?
Cn1cc(C(=O)N/N=C/c2cccs2)c2ccccc21	-18.9%	.	.	-10.8%	.
CCN(CC)C(=O)Cn1cc(SCC(=O)Nc2cccc(F)c2)c2ccccc21	2.6%	-13.6%	2.9%	-0.9%	?
CC(C)(C)C(=O)Nc1ccc(-c2nc3ccccc3s2)cc1	0.631µM*	-4.1%	0.2%	0.501µM*	3.0%
CCc1ccc(NC(=O)C2CCC(CNS(=O)(=O)c3ccc4c(c3)CC(C)N4C(C)=O)CC2)cc1 (stereo not given)	-9.9%	-24.4%	-3.9%	-0.6%	?
Cc1cccc(NC(=O)CSc2ncc(-c3ccc(Br)cc3)[nH]2)c1	20µM*	-7.4%	-16.4%	-2.7%	-27.5%
CCc1ccc(-c2cn3nc(CC)sc3n2)cc1	10µM*	-25.0%	5.4%	12.6µM*	?
O=[N+]([O-])c1ccc(N2CCN(c3ccccc3F)CC2)c(S(=O)(=O)N2CCOCC2)c1	25.6%	.	.	.	.
Cc1ccc(CSc2nc3ccc(NC(=O)COc4ccc(F)cc4)cc3s2)cc1	-10.5%	-8.3%	6.5%	0.8%	-1.0%
Cc1ccc(-n2c(SCC(=O)N3CCc4ccccc43)nc3c([nH]c4ccccc43)c2=O)cc1	-8.0%	-31.0%	1.7%	-1.4%	-10.7%
COc1ccc2[nH]cc(CCN=C(NC(=O)c3ccccc3OC)Nc3nc(C)cc(C)n3)c2c1	0.7%	13.9µM*	?	9.7%	-10.8%
CCCCCOc1ccc(/C=C/C(=O)Nc2sc3c(c2C(=O)OCC)CCC3)cc1OC	7.1%	-18.1%	4.6%	-4.4%	3.7%
COc1cc(NC(=O)C2CCN(S(=O)(=O)Cc3ccccc3)CC2)c(OC)cc1Cl	-8.6%	.	.	3.4%	2.1%
Cn1nc(-c2ccccc2F)c2cc(C(=O)NCc3ccc(Cl)cc3)sc21	-8.0%	?	?	19.3%	-11.0%
CCc1ccc(C2=CC(c3c(F)cccc3Cl)n3c(nc4ccccc43)N2)cc1 (stereo not given)	?	?	?	8.91µM*	-0.3%
COc1ccc(Cl)cc1NC(=O)C1CCN(c2nnc(C)c3c(C)n(-c4ccccc4)nc23)CC1	-5.5%	?	-3.8%	14.8%	-0.5%
CSc1ncc(C(=O)NCc2ccc(C)cc2)c(C)n1	-3.9%	0.1%	-0.2%	7.5%	-14.2%
